# Reference: ChEMBL document CHEMBL2218924, “A broad activity screen in support of a chemogenomic map for kinase signalling research and drug discovery” (Biochem J, 2013)
# Columns and labels:
# [1] = molecular target: T1, Ephrin type-A receptor 3 (Homo sapiens) (UniProt P29320); details: at 10 µM
# T1 sequence (whole entry): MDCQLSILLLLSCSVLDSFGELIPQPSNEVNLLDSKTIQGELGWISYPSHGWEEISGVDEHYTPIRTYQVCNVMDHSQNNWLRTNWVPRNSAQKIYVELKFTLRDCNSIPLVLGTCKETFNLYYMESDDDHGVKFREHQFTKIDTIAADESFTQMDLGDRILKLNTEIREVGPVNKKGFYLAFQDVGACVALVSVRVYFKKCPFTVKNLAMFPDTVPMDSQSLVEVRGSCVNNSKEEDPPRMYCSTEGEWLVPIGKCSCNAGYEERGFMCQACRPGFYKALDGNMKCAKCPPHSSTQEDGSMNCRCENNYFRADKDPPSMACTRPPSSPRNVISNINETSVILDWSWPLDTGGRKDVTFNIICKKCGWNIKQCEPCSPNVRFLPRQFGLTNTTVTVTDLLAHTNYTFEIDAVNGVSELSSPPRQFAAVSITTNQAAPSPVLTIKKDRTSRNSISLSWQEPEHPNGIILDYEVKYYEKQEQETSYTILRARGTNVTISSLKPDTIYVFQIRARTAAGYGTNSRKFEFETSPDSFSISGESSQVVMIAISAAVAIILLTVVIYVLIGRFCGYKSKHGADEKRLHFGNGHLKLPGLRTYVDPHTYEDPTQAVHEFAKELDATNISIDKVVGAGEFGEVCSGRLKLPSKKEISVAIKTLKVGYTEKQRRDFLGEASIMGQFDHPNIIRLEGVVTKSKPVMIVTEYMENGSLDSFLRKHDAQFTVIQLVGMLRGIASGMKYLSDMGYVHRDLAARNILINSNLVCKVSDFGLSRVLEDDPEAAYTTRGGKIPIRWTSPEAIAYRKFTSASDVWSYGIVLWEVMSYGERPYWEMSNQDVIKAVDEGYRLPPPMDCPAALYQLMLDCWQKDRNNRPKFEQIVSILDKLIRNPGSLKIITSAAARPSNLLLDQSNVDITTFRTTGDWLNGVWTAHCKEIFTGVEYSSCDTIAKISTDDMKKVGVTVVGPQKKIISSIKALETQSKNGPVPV
# [2] = molecular target: Ephrin type-A receptor 4 (Homo sapiens) (UniProt P54764); details: at 1 µM
# [3] = molecular target: Ephrin type-A receptor 4 (Homo sapiens) (UniProt P54764); details: at 10 µM
# [4] = molecular target: Ephrin type-A receptor 5 (Homo sapiens) (UniProt P54756); details: at 1 µM
# [5] = molecular target: Ephrin type-A receptor 5 (Homo sapiens) (UniProt P54756); details: at 10 µM
# [6] = molecular target: Ephrin type-A receptor 7 (Homo sapiens) (UniProt Q15375); details: at 1 µM
# [7] = molecular target: Ephrin type-A receptor 7 (Homo sapiens) (UniProt Q15375); details: at 10 µM
# [8] = molecular target: T2, Ephrin type-A receptor 8 (Homo sapiens) (UniProt P29322); details: at 1 µM
# T2 sequence (whole entry): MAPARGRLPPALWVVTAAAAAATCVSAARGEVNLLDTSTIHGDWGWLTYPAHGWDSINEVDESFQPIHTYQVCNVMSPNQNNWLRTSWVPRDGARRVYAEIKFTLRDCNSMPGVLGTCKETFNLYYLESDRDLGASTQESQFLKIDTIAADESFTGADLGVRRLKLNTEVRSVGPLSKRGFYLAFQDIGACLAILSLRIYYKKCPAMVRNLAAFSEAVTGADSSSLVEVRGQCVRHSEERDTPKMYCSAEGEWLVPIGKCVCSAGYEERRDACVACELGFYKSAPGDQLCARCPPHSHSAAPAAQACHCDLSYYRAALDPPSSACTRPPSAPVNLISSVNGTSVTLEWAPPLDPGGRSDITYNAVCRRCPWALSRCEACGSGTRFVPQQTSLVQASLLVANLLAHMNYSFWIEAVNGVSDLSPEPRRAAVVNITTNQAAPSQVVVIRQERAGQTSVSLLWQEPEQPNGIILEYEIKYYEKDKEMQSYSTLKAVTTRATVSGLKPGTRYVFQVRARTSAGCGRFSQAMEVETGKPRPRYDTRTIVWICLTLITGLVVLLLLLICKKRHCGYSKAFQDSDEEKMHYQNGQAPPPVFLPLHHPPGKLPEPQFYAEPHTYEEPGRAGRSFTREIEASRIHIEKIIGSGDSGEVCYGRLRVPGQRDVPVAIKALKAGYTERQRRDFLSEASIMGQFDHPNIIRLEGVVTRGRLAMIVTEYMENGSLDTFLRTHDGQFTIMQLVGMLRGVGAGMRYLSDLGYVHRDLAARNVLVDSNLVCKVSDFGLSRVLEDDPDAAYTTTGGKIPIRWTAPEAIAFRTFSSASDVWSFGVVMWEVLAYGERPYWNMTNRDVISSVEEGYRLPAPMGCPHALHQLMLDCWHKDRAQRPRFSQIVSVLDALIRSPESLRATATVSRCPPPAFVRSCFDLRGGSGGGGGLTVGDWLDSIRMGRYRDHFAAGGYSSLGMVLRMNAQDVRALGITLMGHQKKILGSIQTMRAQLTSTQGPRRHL
# [9] = molecular target: T2, Ephrin type-A receptor 8 (Homo sapiens); details: at 10 µM
# [10] = molecular target: T3, Ephrin type-B receptor 1 (Homo sapiens) (UniProt P54762); details: at 1 µM
# T3 sequence (whole entry): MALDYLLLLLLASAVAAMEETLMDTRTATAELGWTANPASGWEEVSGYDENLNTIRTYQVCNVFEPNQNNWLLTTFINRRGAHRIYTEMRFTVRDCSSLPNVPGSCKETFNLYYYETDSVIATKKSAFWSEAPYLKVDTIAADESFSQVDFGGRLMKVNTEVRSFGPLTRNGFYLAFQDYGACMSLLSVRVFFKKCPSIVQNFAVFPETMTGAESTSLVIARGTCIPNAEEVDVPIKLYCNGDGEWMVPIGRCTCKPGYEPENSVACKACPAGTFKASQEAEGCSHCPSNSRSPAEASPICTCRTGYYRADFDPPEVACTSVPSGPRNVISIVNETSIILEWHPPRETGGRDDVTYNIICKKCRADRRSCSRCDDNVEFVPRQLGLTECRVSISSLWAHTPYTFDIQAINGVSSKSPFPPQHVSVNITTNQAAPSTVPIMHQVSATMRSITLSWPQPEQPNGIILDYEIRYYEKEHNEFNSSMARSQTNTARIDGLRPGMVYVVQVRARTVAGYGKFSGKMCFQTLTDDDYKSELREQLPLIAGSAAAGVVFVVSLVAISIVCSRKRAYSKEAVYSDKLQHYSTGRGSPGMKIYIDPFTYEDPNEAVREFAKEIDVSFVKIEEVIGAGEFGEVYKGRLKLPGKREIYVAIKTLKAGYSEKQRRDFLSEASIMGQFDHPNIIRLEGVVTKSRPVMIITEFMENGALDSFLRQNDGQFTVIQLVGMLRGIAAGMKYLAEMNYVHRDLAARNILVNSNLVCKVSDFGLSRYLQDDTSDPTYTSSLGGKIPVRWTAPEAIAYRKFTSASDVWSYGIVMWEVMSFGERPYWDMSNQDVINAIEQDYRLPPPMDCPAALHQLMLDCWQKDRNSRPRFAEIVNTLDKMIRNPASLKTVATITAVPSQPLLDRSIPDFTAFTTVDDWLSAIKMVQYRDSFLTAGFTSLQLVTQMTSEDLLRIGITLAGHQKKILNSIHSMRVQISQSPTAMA
# Chain of Ephrin type-A receptor 7 (Homo sapiens) (Q15375 28-998 limits assumed): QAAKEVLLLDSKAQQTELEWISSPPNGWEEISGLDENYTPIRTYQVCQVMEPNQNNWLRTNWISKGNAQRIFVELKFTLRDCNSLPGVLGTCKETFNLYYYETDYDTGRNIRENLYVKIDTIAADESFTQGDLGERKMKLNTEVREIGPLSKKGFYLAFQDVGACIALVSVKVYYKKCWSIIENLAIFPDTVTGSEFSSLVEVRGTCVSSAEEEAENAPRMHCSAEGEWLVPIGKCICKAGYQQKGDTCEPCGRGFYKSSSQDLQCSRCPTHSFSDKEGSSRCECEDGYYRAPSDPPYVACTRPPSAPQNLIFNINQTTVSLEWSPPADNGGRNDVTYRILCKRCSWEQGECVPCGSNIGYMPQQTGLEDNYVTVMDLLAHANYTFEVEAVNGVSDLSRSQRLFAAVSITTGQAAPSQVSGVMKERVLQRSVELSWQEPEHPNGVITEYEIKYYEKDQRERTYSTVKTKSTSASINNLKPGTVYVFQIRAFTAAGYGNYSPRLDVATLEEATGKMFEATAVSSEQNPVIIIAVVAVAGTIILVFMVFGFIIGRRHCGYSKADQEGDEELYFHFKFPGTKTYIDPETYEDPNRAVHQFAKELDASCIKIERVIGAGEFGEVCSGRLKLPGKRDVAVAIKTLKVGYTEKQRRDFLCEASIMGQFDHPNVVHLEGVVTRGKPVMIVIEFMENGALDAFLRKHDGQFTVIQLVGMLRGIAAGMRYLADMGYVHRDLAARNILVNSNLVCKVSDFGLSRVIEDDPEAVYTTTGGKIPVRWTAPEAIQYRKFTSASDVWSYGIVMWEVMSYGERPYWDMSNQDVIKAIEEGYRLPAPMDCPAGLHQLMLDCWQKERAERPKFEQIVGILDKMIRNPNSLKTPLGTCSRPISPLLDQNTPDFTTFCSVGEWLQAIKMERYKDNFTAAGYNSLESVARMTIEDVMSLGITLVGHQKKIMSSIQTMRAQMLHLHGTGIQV
# Chain of Ephrin type-A receptor 4 (Homo sapiens) (P54764 whole entry): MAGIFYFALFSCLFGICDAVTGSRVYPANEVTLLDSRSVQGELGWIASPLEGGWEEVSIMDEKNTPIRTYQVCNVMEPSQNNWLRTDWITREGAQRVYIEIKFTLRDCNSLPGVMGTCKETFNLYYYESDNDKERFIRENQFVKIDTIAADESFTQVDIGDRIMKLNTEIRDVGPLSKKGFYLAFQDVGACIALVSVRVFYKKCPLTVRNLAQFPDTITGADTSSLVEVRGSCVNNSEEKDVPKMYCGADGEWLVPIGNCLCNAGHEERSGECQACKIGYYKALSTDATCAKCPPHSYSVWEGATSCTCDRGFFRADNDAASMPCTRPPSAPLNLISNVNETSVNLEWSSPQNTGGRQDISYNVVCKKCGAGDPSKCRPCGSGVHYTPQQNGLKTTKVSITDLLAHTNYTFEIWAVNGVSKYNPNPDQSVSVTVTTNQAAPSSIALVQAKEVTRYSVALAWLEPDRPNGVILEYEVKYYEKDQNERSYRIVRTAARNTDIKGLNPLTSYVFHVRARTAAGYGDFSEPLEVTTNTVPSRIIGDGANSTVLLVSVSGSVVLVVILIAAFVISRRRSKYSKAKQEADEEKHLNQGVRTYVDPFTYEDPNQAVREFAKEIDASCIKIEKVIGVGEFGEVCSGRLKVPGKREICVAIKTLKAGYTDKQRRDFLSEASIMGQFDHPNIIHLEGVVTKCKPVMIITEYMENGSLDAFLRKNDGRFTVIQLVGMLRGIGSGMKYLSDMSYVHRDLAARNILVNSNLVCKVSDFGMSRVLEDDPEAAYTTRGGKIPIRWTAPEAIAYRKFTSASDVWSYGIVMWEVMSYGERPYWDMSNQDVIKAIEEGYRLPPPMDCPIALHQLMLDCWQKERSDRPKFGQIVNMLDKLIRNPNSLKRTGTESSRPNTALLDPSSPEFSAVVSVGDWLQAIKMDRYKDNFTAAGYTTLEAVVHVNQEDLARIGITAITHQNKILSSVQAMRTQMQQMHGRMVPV
# Chain of Ephrin type-A receptor 5 (Homo sapiens) (P54756 whole entry): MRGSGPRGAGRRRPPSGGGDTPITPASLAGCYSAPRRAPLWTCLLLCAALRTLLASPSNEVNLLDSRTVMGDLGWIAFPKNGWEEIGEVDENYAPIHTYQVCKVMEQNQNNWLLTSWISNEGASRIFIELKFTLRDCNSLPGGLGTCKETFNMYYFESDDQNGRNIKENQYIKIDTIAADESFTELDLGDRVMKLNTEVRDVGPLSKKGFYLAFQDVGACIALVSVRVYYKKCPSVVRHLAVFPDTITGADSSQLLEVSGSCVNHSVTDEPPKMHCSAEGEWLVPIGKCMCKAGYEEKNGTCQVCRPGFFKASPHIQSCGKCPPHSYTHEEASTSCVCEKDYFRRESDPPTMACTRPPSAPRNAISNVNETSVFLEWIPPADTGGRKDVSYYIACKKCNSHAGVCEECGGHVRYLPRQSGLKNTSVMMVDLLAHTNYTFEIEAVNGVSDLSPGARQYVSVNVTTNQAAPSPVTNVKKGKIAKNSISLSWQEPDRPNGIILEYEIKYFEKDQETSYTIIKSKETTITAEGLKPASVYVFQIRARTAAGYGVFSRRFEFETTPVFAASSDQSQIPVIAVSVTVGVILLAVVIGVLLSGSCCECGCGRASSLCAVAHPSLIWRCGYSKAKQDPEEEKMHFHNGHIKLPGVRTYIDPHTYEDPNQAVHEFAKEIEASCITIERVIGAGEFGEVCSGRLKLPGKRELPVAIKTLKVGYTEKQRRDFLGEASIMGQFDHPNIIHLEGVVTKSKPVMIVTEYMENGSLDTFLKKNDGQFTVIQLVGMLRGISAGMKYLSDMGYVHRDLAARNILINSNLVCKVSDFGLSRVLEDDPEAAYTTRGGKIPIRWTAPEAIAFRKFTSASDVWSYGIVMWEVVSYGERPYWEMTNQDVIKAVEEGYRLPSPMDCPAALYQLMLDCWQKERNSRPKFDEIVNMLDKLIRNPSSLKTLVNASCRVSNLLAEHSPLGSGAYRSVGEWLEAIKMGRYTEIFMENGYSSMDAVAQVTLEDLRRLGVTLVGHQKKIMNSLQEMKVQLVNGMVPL
compound,measurement,setting,value
COc1cc2ncnc(Nc3ccc(O)c(Br)c3)c2cc1OC,residual activity,[1],20%
same,residual activity,[2],89%
same,residual activity,[3],41%
same,residual activity,[4],74%
same,residual activity,[5],21%
same,residual activity,[6],34%
same,residual activity,[7],7%
same,residual activity,[8],70%
same,residual activity,[9],28%
same,residual activity,[10],62%
